PubChem BioAssay (NCI)
Compounds without any hit were thinned out: in the full panel of roughly 83,000, 20% have a hit.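 Interpretation: 100, growth as untreated; towards 0, rising growth inhibition; 0, no net growth; 0 to -100, cell death. Compounds scoring below 10 were considered active.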 A number with no mark means an inactive call. Activity calls are given as the source filed them.

Tests used:
Assay in all cases: NCI-60 one-dose screen, 48 h (100 = growth as untreated, 0 = no growth, -100 = all killed)
Conditions in all cases: 10 µM unless noted
OVCAR-8 ovarian = tested on: OVCAR-8 ovarian
OVCAR-5 ovarian = tested on: OVCAR-5 ovarian
OVCAR-4 ovarian = tested on: OVCAR-4 ovarian
SK-OV-3 ovarian = tested on: SK-OV-3 ovarian
IGROV1 ovarian = tested on: IGROV1 ovarian
OVCAR-3 ovarian = tested on: OVCAR-3 ovarian
HS 578T breast = tested on: HS 578T breast
NCI/ADR-RES ovarian = tested on: NCI/ADR-RES ovarian
T-47D breast = tested on: T-47D breast
BT-549 breast = tested on: BT-549 breast
MDA-MB-435 melanoma = tested on: MDA-MB-435 melanoma
SW-620 colon = tested on: SW-620 colon
MCF7 breast = tested on: MCF7 breast
HCT-116 colon = tested on: HCT-116 colon
HCC-2998 colon = tested on: HCC-2998 colon
KM12 colon = tested on: KM12 colon
RPMI-8226 leukemia = tested on: RPMI-8226 leukemia

SMILES	growth (OVCAR-8 ovarian)	growth (OVCAR-5 ovarian)	growth (OVCAR-4 ovarian)	growth (SK-OV-3 ovarian)	growth (IGROV1 ovarian)	growth (OVCAR-3 ovarian)	growth (HS 578T breast)	growth (NCI/ADR-RES ovarian)	growth (T-47D breast)	growth (BT-549 breast)	growth (MDA-MB-435 melanoma)	growth (SW-620 colon)	growth (MCF7 breast)	growth (HCT-116 colon)	growth (HCC-2998 colon)	growth (KM12 colon)	growth (RPMI-8226 leukemia)
O=C1/C(=C\c2c[nH]c3ccccc23)c2ccccc2N1c1c(Cl)cccc1Cl	8.34% (active)	-35.9% (active)	25%	22.7%	23.9%	-27.8% (active)	-11.4% (active)	-8.2% (active)	1.28% (active)	-22.1% (active)	-21.6% (active)	5.11% (active)	0.197% (active)	-100% (active)	-91.9% (active)	-82.3% (active)	–
COc1ccc(-c2nc(SCCC(C)C)nc(N/N=C\c3cccc([N+](=O)[O-])c3)c2C#N)cc1	39.7%	38.4%	-13.3% (active)	63.4%	38.8%	-30.4% (active)	9.44% (active)	56.2%	27.5%	63.2%	56.3%	15.5%	35.6%	23.5%	52%	27.1%	–
CNC(=O)CCN1CCN(CC/C=C2\c3ccccc3Sc3ccc(Cl)cc32)CC1	–	–	105%	122%	–	57.8%	–	98.3%	85%	91.5%	72.3%	86.9%	73.2%	68.8%	83.6%	62.3%	70.1%
COc1ccc(-c2nc(SCCC(C)C)nc(N/N=C\c3cccc(Cl)c3)c2C#N)cc1	57.7%	–	-13.4% (active)	84%	76.2%	38.5%	20.7%	79.2%	59.7%	85.5%	88.5%	54.4%	73.3%	33.3%	92.2%	90.6%	–
O=C(CSc1nnc(-c2ccc(NC(=O)c3cccnc3)cc2)o1)Nc1cccc(Br)c1	88.7%	99.3%	93.8%	110%	80.5%	107%	90.6%	93.8%	56.5%	109%	94.3%	96.8%	90.3%	–	106%	105%	–
CCOC(=O)c1csc(NC(=O)COc2cccc(/C=C3\Oc4cc(OC)ccc4C3=O)c2)n1	–	130%	90%	101%	–	78.4%	91.3%	–	68.9%	84.7%	90.5%	108%	81.1%	90.7%	–	83.9%	64.4%
Cc1ccc(NS(=O)(=O)c2ccc3c(c2)C(=O)CC(c2ccc(C(=O)C(C)C)cc2)N3)cc1C (configuration not stated)	73.4%	80.1%	62.9%	74.4%	66.8%	74.4%	73.2%	56.3%	39.8%	65.6%	–	70.5%	37.4%	54%	–	71.9%	–
O=c1c2cc(F)ccc2sc2c(NCCCN3CCCC3)nc3ccccc3c12	55.6%	70.3%	48.7%	88.9%	15.1%	29.3%	43.8%	67.5%	64.6%	70.6%	20.6%	20.4%	-24.8% (active)	24.2%	22.1%	27.7%	–
COc1ccc(-c2c(N)n[nH]c2-c2ccc(Cl)cc2O)cc1OC	–	72.6%	–	102%	92.3%	95.6%	89.2%	90.4%	91.2%	105%	69.7%	102%	86%	–	–	83%	74.5%
O=C(NC(Cc1nnc2n(Cc3ccccc3)c(=O)c3c4c(sc3n12)CCCC4)c1ccc(Cl)cc1)c1ccccc1 (configuration not stated)	–	104%	81%	109%	–	90.4%	91.3%	–	85.3%	107%	–	73.1%	84.9%	87.1%	68.5%	98.7%	67.9%
O=c1c2cc(F)ccc2sc2c(NCCN3CCCCC3)nc3ccccc3c12	57.6%	69.3%	50.7%	78.8%	27.3%	31.5%	56%	67.1%	66.9%	75.1%	29.5%	29.1%	15.8%	25.3%	13.9%	29%	–
Fc1cnc(NC2CC2)nc1-c1cnc2ccc(N3CCOCC3)cn12	9.65% (active)	-4.33% (active)	-1.69% (active)	20.6%	4.44% (active)	4.44% (active)	-7.95% (active)	7.33% (active)	–	-5.41% (active)	0.301% (active)	5.59% (active)	2.32% (active)	3.97% (active)	1.18% (active)	-2.57% (active)	–
C[n+]1cccc(CC(=O)NO)c1	95.3%	110%	106%	90.9%	101%	110%	101%	105%	79%	103%	107%	105%	96.4%	104%	110%	107%	–
COc1ccc(C(=O)/C=C/c2c(C(F)(F)F)nc3sccn23)cc1OC	–	44.6%	25.5%	9.87% (active)	81.9%	-33.9% (active)	-5.99% (active)	4.94% (active)	-16.9% (active)	11.3%	3.47% (active)	10.4%	7.83% (active)	6.66% (active)	31.4%	11.2%	–
Cc1ccc(/C=C2\C(=O)N(C)c3ccc(S(=O)(=O)Nc4ccc(C(C)(C)C)cc4)cc32)s1	29.5%	69.4%	-1.02% (active)	76.4%	63.9%	11.4%	-5.78% (active)	62.1%	55%	87.4%	69.1%	50.4%	54.6%	37.2%	85%	59.9%	–
COc1cc(C(=O)/C=C/c2c(C(F)(F)F)nc3sccn23)cc(OC)c1OC	12.2%	15.1%	17.8%	2.13% (active)	23%	-30.6% (active)	37.4%	-3.02% (active)	-22.7% (active)	-14.2% (active)	12.6%	-21.2% (active)	6.82% (active)	-85.3% (active)	-0.607% (active)	-75.6% (active)	–

SMILES	growth (OVCAR-8 ovarian)	growth (OVCAR-5 ovarian)	growth (OVCAR-4 ovarian)	growth (SK-OV-3 ovarian)	growth (IGROV1 ovarian)	growth (OVCAR-3 ovarian)	growth (HS 578T breast)	growth (NCI/ADR-RES ovarian)	growth (T-47D breast)	growth (BT-549 breast)	growth (MDA-MB-435 melanoma)	growth (SW-620 colon)	growth (MCF7 breast)	growth (HCT-116 colon)	growth (HCC-2998 colon)	growth (KM12 colon)	growth (RPMI-8226 leukemia)
O=C(/C=C/c1cccc(O)c1)c1cccc(-n2cc(-c3ccc4ccccc4c3)[nH]c2=O)c1	13.5%	-42.6% (active)	-76.2% (active)	19.6%	85.7%	-73.2% (active)	-11% (active)	-39.3% (active)	-22.5% (active)	-29.8% (active)	-15.6% (active)	-55.1% (active)	-32.2% (active)	-100% (active)	–	-72% (active)	–
CC1OC(O[C@H]2/C=C/C=C/C=C/C=C/C=C/C=C/C=C/[C@H](C)[C@@H](O)[C@@H](C)[C@H](C)OC(=O)CC(O)CC(O)CCC(O)C(O)CC(O)C[C@]3(O)C[C@H](O)C(C(=O)O)C(C2)O3)C(O)[C@H](N)C1O (some centres not stated)	23.8%	-21% (active)	–	38%	16.6%	-42.3% (active)	-18.7% (active)	-29.9% (active)	–	36.6%	-69.5% (active)	-24.9% (active)	28.8%	-38.1% (active)	53.5%	41.6%	–
COc1nc(N(C)O)nc(N(C)O)n1	27.1%	53.6%	33.3%	32%	54.7%	9.27% (active)	87.9%	14.9%	30.3%	12.4%	49.8%	34.6%	15%	7.23% (active)	9.13% (active)	24.5%	–
NCCCNc1nc2ccccc2c2c(=O)c3cccc(Cl)c3sc12	-16.2% (active)	50%	38.2%	73%	7.81% (active)	-51.5% (active)	28.1%	29.2%	35.3%	76.6%	-43.3% (active)	-79.4% (active)	-86.6% (active)	-92% (active)	–	-72.6% (active)	–
O=C1Nc2ccc(F)cc2C12Nc1cc(Cl)ccc1S2 (configuration not stated)	–	121%	77.9%	83.8%	–	82.8%	94.4%	93.4%	40%	67.7%	97.5%	106%	60.3%	85.7%	99.5%	90.5%	32.9%
C[n+]1cc2c3c(ccc2c2ccc4cc5c(cc4c21)OCO5)OCO3	-79.5% (active)	-65.5% (active)	–	-99.5% (active)	-83.2% (active)	-93.5% (active)	-2.95% (active)	–	-78.2% (active)	-91.7% (active)	-85.8% (active)	-67.3% (active)	-72.5% (active)	-89.2% (active)	-82.1% (active)	-78.5% (active)	–
COc1ccc(NC(=O)CSc2nc(C)c(C(C)=O)n2-c2ccc(Cl)cc2)cc1	–	98.6%	85.3%	–	95.1%	100%	90.4%	89.4%	80.5%	80.4%	89%	96.1%	92.9%	81.3%	90.3%	95.5%	97.3%
O=C(Cc1ccc(F)c(F)c1)Nc1cc(C2(C(F)(F)F)CC2)nn1Cc1ccccc1	–	2.55% (active)	10.2%	-24.7% (active)	30.3%	7.3% (active)	–	4.36% (active)	-8.37% (active)	14.9%	0.174% (active)	11.5%	-7.28% (active)	6.07% (active)	17.2%	1.89% (active)	3.57% (active)
Cn1cc2c(c1)-c1nc(Nc3ccccc3)ncc1CC2	79.6%	–	69.3%	77.6%	58.6%	69.5%	78.4%	71.6%	40.7%	32.1%	70.3%	52.1%	25.2%	35.4%	50.7%	11.9%	–
N#Cc1c(N2CCNCC2)nc2sc3cc(Cl)c(Cl)cc3n2c1=N	–	131%	85.5%	84.7%	–	107%	114%	106%	–	118%	113%	99%	75.2%	–	118%	115%	80.2%
CC1(C)CC(=O)C2=C(C1)N(c1ccc(OC(F)(F)F)cc1)C(N)=C(C#N)C2c1ccc(Cl)cc1 (configuration not stated)	56.2%	91%	85%	62.7%	90.3%	94.5%	65.5%	87.6%	79.1%	109%	93.1%	101%	86%	68.4%	94.7%	86.9%	–
Cc1ccc(NS(=O)(=O)c2ccc3c(c2)C2OCCC2C(c2ccc(C(=O)C(C)C)cc2)N3)cc1C (configuration not stated)	58.1%	60.6%	34.6%	59.3%	56.9%	59.6%	81.7%	41.9%	24.3%	54.3%	36.3%	51.4%	17.6%	30.4%	62.2%	36.5%	–
COC(=O)c1ccc(C2Nc3ccc(S(=O)(=O)Nc4ccc(C)c(C)c4)cc3C3OCCC23)cc1 (configuration not stated)	92%	95.7%	–	92%	84.4%	79.1%	100%	88.5%	51.1%	84.7%	94.7%	78.5%	43.1%	62.1%	111%	78.1%	–
COc1cc(C(=O)/C=C/c2c(-c3ccc(F)cc3)nc3sc(C)cn23)cc(OC)c1OC	22.5%	143%	24.4%	64.4%	84.9%	16.5%	25.4%	2.75% (active)	9.38% (active)	15%	3.64% (active)	30.6%	29.5%	20.1%	68.2%	10.4%	–
CC(C)(C)CC(C)(C)Nc1c(-c2ccncc2)nc2cnccn12	–	93.7%	84%	92.8%	99.8%	102%	92.2%	99.5%	86.1%	–	99.2%	106%	96.5%	90.1%	116%	98.1%	–
COC1=CC(=O)C[C@@H](C)[C@]12Oc1c(Cl)c(OC)cc(OC)c1C2=O	96.9%	90.7%	–	99.2%	89.2%	99.8%	91.5%	75.5%	105%	78.3%	1.96% (active)	81.5%	85.2%	92.4%	75.5%	65.5%	–
